Reference: PubChem BioAssay AID463212 (Sanford-Burnham Center for Chemical Genomics, 2010)
In all, about 330,000 compounds went through this assay and about 4,400 (1.3%) were called active. The list comes from a sample in which actives are over-represented; it also holds similar structures and randomly drawn compounds. A number with no mark means an inactive call.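 Rule for the calls: active = growth inhibition of the mutant yeast at or above 50%; inactive = the rest.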

Test: growth inhibition of tim23-1 ts yeast – luminescence, uHTS, primary screen (AID 463212);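 note: temperature-sensitive mutant grown at 25 °C; plate controls were DMSO-treated mutant yeast for no effect and medium wells lacking yeast for full effect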
Conditions: S. cerevisiae tim23-1 growth, BacTiter-Glo luminescence, 24 h; at 20 µM; stronger effect = higher value

SMILES | inhibition
O=C(Nc1nnc(SCc2c(Cl)cccc2Cl)s1)C1CCCO1 (configuration not stated) | 52.3% (active)
CCOc1cc2[nH]c(=S)n(CCN3CCCCC3C)c(=O)c2cc1OCC (configuration not stated) | 14.8%
Cc1cccc(N2CCN(C(=O)/C=C/c3ccco3)CC2)c1C | 38.9%
CCn1c(CSc2nncn2-c2ccc(OC)cc2)nc2cc(S(=O)(=O)N(C)C)ccc21 | 8.84%
COc1ccc(C(=O)COC(=O)c2ccc3ccccc3n2)cc1 | 40.7%
CCCCN1C(=O)/C(=C(/C#N)C(N)=O)c2ccccc21 | 21.8%
CC1=NN(C(=O)Cc2ccc(C)cc2)C(O)(c2cccnc2)C1 (configuration not stated) | -31.5%
COc1cc(C(=O)NCC(c2ccco2)N2CCCC2)ccc1OCc1ccccc1 (configuration not stated) | 2.02%
CCOC(=O)Nc1ccc2c(c1)N(C(=O)CN1CCN3CCCC3C1)c1ccccc1CC2 (configuration not stated) | 11.3%
Nn1c(SCC(=O)NC2CCCc3ccccc32)nnc1C1CC1 (configuration not stated) | 2.69%
O=C(Nc1ccc(Br)cc1)c1cc(S(=O)(=O)Nc2ccccn2)ccc1Cl | -0.209%
O=C(Nc1cccc(F)c1)NC1CCCc2ccccc21 (configuration not stated) | 19.8%
COc1ccc(/C=C2/C(=O)N(c3ccccc3)N=C2C)c(OC)c1 | 52.9% (active)
CC[N+](C)(CC)CCC[n+]1c(-c2ccccc2)c2cc(N)ccc2c2ccc(N)cc21 | -96.2%
C=CCn1c(Cn2nnc3ccccc32)nnc1SCC(=O)N/N=C/c1cc(Br)cc(OC)c1O | 7.67%
CC1CCCC(C)N1C(=O)CN1CCN(c2nc(-c3ccc(F)cc3)cs2)CC1 (configuration not stated) | 52.8% (active)
COc1ccccc1-c1n[nH]c2c1[C@H](C)CC[C@H]2C(C)C | 53% (active)
CC(=O)n1cc([C@@H]2C=C(C(=O)N3CCN(Cc4ccc5c(c4)OCO5)CC3)O[C@H](OCc3ccc(CO)cc3)C2)c2ccccc21 | 5.34%
COc1cc(/C=C(\C#N)c2nc3ccccc3[nH]2)ccc1O | 56.4% (active)
Cc1ccc(Cn2nnc3c(=O)[nH]c(C4CCN(S(=O)(=O)/C=C/c5ccccc5)CC4)nc32)cc1 | 17.8%
Cc1c(S(=O)(=O)NCc2ccccc2)c(=O)n(C)c(=O)n1C | 4.82%
COc1ccc(OCCn2ccnc2C)cc1 | -7.96%
COc1ccc(OC)c(S(=O)(=O)n2c([N+](=O)[O-])cnc2C)c1 | 12.9%
CC(C(=O)NC1CCCC1)N(c1ccc(Oc2ccccc2)cc1)S(C)(=O)=O (configuration not stated) | 29.3%
Clc1ncn(CCOc2ccccc2)c1Cl | -4.79%

SMILES | inhibition
O=C1c2ccccc2C(=O)N1CCC(c1ccccc1)c1ccco1 (configuration not stated) | 22.6%
Cc1cc(C)cc(OCC(=O)O/N=C(\N)Cc2ccc([N+](=O)[O-])cc2)c1 | 26.9%
Oc1c(CN2CCN(c3ccc(F)cc3)CC2)cc(Cl)c2cccnc12 | 54.1% (active)
CCOC(=O)CSc1nnc(CNC(=O)Cc2ccccc2)n1-c1ccccc1OC | 7.97%
CCN(CC(=O)Nc1ccc(OC)cc1)C(=O)CSCc1ccc(C)cc1 | 25%
CC(=O)c1ccccc1NC(=O)C1CC(=O)N(c2ccc3c(c2)OCCO3)C1 (configuration not stated) | 14.1%
Cc1ccc(N2C(=O)CC(Sc3ncn[nH]3)C2=O)cc1 (configuration not stated) | -0.146%
CCN(C(=O)CSc1nnnn1-c1ccccc1OC)C1CCS(=O)(=O)C1 (configuration not stated) | -2.5%
Cc1cccc(C)c1NC(=O)CN(C)C(=O)CCC(=O)c1ccccc1 | 15%
COc1ccc(C2NC(=O)c3ccccc3N2)cc1 (configuration not stated) | 16.7%
COc1ccc(C(=O)Nc2ccccc2C(=O)N/N=C/c2ccc(O)c(OC)c2)cc1 | 96% (active)
Cn1nnc2cc(C(=O)NCCC3=CCCCC3)ccc21 | -1.3%
Cc1[nH]n(C)c(=O)c1N=Nc1ccc(S(C)(=O)=O)cc1 | 11.7%
O=C(Cc1ccccc1)N1N=C(c2ccncc2)CC1(O)C(F)(F)F (configuration not stated) | 9.71%
CCC(CC)NC(=O)/C=C/c1cccc([N+](=O)[O-])c1 | 17.4%
CCOC(=O)c1c(NC(C)=O)sc2c(O)c(Br)ccc12 | 20.3%
COc1cccc(CN2C(=O)CCC2(C)C(=O)NC2CCCCCC2)c1 (configuration not stated) | -1.86%
CC1CN(C(=O)c2cc(COc3c(F)cccc3F)on2)CCN1C (configuration not stated) | 8.91%
COc1cccc(CNC(=O)C2CCCN(S(=O)(=O)N3CC(C)CC(C)C3)C2)c1 (configuration not stated) | 27.8%
O=C(c1cc(-c2ccc(O)cc2)on1)N1CCOCC1 | 12.7%
CCOc1ccc(CCNC(=O)CCc2nnc3ccc(N4CCCC4)nn23)cc1OCC | 10.2%
O=C(c1ccc(S(=O)(=O)NCc2ccco2)cc1)N1CCN(c2ccccc2)CC1 | 19.3%
Cc1cccc(/C(N)=N/OC(=O)c2ccccc2Cl)c1 | 72.9% (active)
COCCOC(=O)C1=C(C)N=c2s/c(=C\c3cccs3)c(=O)n2C1c1cccs1 (configuration not stated) | -11.4%
COCCNC(=O)COc1ccc(N(C)S(=O)(=O)c2ccc3ccccc3c2)cc1 | 19.5%

SMILES | inhibition
O=C(COC(=O)C1CCCO1)Nc1nc(-c2ccc(F)cc2)cs1 (configuration not stated) | 11.2%
[O-][n+]1c2c(nn1-c1ccc(Cl)c(Cl)c1)-c1nonc1CC2 | 4.72%
CCc1cccc(C)c1N1C(=O)CN(Cc2ccccc2)C1=S | 46.7%
Cc1[nH]n(C(N)=S)c(=O)c1N=Nc1ccc(Cl)cc1Cl | 67% (active)
Cc1ccc2nc(SCC(=O)N3CC(C)OC(C)C3)nc(=O)n2c1 (configuration not stated) | 10.2%
CCN(CC)C(=O)N1CCN(C(=O)c2ccc(C)cn2)CC1 | 8.95%
O=C(NC1(C(F)(F)F)NC(=O)N(C2CCCCC2)C1=O)c1ccco1 (configuration not stated) | 14.4%
COc1ccc(C(=O)Nc2cccc(NC(=O)c3ccc(OC)cc3OC)n2)c(OC)c1 | -26.2%
CCOC(=O)Cc1cc(=O)[nH]c(/N=C(\N)Nc2ccc(OC)cc2)n1 | -4.74%
CCCCNC(=O)CCn1nc(-c2ccc(Cl)cc2)ccc1=O | 18%
NS(=O)(=O)c1ccc(NC(=S)N2CCCC2)cc1 | -14.9%
O=C(c1cc(-c2cccc(O)c2)on1)N1CCc2ccccc2C1 | 50.3% (active)
COc1ccc(NC(=O)/C(Cl)=C(/Cl)S(=O)Cc2ccc(C)cc2)cn1 (configuration not stated) | 67% (active)
Cc1cc2ncn(CCCCOc3ccccc3)c2cc1C | 51.5% (active)
Cc1ccc(NS(=O)(=O)c2ccc3c(c2)oc(=O)n3C)c(C)c1 | 21.8%
CC1CCCN(CCCNC(=O)CN2C(=O)COc3ccc(S(=O)(=O)N4CCOCC4)cc32)C1 (configuration not stated) | -34.2%
Cc1cc(/C=C(/C#N)C(=O)Nc2ccc(Cl)cc2)c(C)n1-c1cccnc1 | 5.94%
Cc1cccc(C)c1NC(=O)C(Cl)C(=O)c1ccccc1 (configuration not stated) | 80.7% (active)
Cc1cc(Nc2ccccc2)n(C(=O)c2ccc(N)cc2)n1 | 57.6% (active)
Cc1nn(Cc2ccc(F)cc2)c(C)c1NC(=O)c1cccnc1Cl | 9.85%
Cc1ccc(NN=C2C(=O)OC(C)(C)OC2=O)c(C)c1 | -2.58%
CCCC(=O)N1CCN(c2nnc(-c3ccc(C)cc3)c3ccccc23)CC1 | 50.5% (active)
COCCOCCn1cnc2ccccc21 | 2.15%
O=C(NC1CCCCCC1)C1CCN(C(=O)c2ccc(Cl)cc2)CC1 | 15.7%
COCC(C)OC(=O)c1c(N)n(CCCN2CCOCC2)c2nc3ccccc3nc12 (configuration not stated) | 5.92%

SMILES | inhibition
CCCc1cc(C(=O)Nc2ccc(Cl)cn2)cs1 | 33%
O=S(=O)(Nc1cccc(-n2cnnn2)c1)c1cnc(Cl)c(Cl)c1 | -3.26%
COc1ccc(Cn2c(=S)[nH]c3cc(C(=O)NCCCN4CCOCC4)ccc3c2=O)cc1 | 18%
CSc1ccc(S(=O)(=O)N2CCC(C(=O)NCc3ccncc3)CC2)cc1 | 0.185%
Cc1nn(Cc2ccc(Cl)c(Cl)c2)c(C)c1NC(=O)c1cc(C2CC2)on1 | 56.6% (active)
CN(CCC1CCOCC1)C(=O)CC1C(=O)NCCN1Cc1cccc(F)c1 (configuration not stated) | -8.17%
O=C(N/N=C/c1ccco1)c1csc2c1CCCC2 | 22.8%
COC(=O)c1sccc1NC(=S)Nc1ccc(C)cc1 | 22.6%
Cc1ccc(C(=O)N/C(=C\c2ccco2)C(=O)NC2CCS(=O)(=O)C2)cc1 (configuration not stated) | 24.1%
COc1ccc(S(=O)(=O)N2CCOCC2)cc1NC(=O)Cc1c(F)cccc1Cl | 5.42%
Cc1cc(=O)cc(C)n1-c1ccc(Cl)c(Cl)c1 | 1.14%
Cc1cccc(-n2ncc(Cl)c(Cl)c2=O)c1 | 13.8%
COc1ccc(CCNC(=O)c2cnc(Cl)c(Cl)c2)cc1 | 1.06%
COc1ccc(CN2CCCCC2C)cc1OC (configuration not stated) | 10.1%
CC1Cn2c(nnc2-c2cccs2)S1 (configuration not stated) | 3.29%
Cc1ccc(S(=O)(=O)N[C@@H](Cc2ccccc2)C(=O)N2CCC(C(=O)N[C@H](C(=O)O)C(C)O)CC2)cc1 (some centres not stated) | 0.987%
CCCCCNC(=O)C1c2ccccc2Oc2ccccc21 | 18.6%
CC(=O)c1ccc(S(=O)(=O)NCCC(=O)N2CCN(c3ccccn3)CC2)cc1 | 12.9%
O=C1CC(C(F)(F)C(F)(F)C(F)(F)C(F)(F)F)=Nc2ccccc2N1 | 15.9%
CC(OC(=O)CCCc1c[nH]c2ccccc12)C(=O)Nc1ccc(S(N)(=O)=O)cc1 (configuration not stated) | 11.1%
S=C(Nc1ccc(Br)cc1)NC1CCN(Cc2ccccc2)CC1 | 3.13%
O=C1Oc2ccccc2C(=O)/C1=C/c1ccccc1O | 61.1% (active)
